# Assay results from paper PMC7862700, “An all-to-all approach to the identification of sequence-specific readers for epigenetic DNA modifications on cytosine”.
# Tests used:
# Test in all cases: DAPPL (digital affinity profiling via proximity ligation, sequencing); 10 mM Tris-HCl pH 7.5, 50 mM NaCl, 1 mM DTT, 4% glycerol, room temperature, 30 min; GST-TFs on glutathione beads, 16-mer random dsDNA library, 0.1% formaldehyde crosslink after washing; high values mean tight binding
# FLI1 = molecular target: T1, FLI1 (Homo sapiens, UniProt Q01543 1-452); details: protein: recombinant; tags: N-terminal GST; dsDNA, one strand shown
# T1 sequence: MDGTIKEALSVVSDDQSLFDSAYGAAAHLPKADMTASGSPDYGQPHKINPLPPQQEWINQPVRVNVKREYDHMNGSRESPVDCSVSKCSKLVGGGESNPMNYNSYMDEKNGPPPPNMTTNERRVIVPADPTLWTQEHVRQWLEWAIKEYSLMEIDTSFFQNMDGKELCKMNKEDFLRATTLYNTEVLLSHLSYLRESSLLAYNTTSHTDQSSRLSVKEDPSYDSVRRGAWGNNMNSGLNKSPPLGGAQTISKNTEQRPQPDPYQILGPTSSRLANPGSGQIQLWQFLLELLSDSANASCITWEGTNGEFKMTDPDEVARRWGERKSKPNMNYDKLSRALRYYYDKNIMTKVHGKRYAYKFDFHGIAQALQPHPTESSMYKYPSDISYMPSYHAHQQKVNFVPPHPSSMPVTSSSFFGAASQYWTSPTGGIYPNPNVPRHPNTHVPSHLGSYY
# Summary of the method: (§1)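 Sequencing on an Illumina NextSeq500 followed washing, crosslinking with 0.1% formaldehyde, proximity ligation (BsaI/T4 ligase, 1 h, 37 °C) and PCR amplification of pools that had been incubated for 30 min at room temperature with 200 nmole of a random double-stranded 16-mer DNA library in Tris/NaCl/DTT/glycerol buffer. Each pool held DNA-barcoded human transcription factors, expressed in yeast as GST fusions and captured on glutathione beads, plus a tag-only sample. Binding signal is a hexamer's read frequency for a factor divided by its frequency in the tag-only sample.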
# ELK1 = molecular target: T2, ELK1 (Homo sapiens, UniProt P19419 1-428); details: protein: recombinant; tags: N-terminal GST; dsDNA, one strand shown
# T2 sequence: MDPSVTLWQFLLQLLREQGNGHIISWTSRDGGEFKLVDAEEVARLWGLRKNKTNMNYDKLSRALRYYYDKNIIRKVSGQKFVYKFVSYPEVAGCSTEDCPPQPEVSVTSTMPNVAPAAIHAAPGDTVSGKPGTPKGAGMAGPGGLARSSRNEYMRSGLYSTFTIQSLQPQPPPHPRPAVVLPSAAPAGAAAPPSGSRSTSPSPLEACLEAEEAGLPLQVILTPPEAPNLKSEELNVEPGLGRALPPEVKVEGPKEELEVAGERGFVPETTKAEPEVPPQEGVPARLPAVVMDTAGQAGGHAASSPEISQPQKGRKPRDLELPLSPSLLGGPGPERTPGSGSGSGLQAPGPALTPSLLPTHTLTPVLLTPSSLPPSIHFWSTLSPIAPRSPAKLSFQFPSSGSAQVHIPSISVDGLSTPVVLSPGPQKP
# Summary of the method: as §1
# GABPA = molecular target: T3, GABPA (Homo sapiens, UniProt Q06546 1-454); details: protein: recombinant; tags: N-terminal GST; dsDNA, one strand shown
# T3 sequence: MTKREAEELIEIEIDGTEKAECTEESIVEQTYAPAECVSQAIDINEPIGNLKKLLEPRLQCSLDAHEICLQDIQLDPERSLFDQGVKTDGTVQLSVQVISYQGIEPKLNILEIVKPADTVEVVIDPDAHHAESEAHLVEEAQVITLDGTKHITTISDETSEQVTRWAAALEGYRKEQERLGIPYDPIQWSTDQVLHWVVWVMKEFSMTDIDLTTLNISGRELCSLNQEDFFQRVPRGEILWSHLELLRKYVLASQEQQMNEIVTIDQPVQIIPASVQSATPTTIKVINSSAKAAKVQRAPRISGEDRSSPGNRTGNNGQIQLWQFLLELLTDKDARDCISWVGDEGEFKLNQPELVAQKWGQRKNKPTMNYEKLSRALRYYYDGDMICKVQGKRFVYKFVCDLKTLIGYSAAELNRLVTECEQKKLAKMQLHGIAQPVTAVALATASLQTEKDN
# Summary of the method: as §1
# ERG = molecular target: T4, ERG (Homo sapiens, UniProt P11308 1-479); details: protein: recombinant; tags: N-terminal GST; dsDNA, one strand shown
# T4 sequence: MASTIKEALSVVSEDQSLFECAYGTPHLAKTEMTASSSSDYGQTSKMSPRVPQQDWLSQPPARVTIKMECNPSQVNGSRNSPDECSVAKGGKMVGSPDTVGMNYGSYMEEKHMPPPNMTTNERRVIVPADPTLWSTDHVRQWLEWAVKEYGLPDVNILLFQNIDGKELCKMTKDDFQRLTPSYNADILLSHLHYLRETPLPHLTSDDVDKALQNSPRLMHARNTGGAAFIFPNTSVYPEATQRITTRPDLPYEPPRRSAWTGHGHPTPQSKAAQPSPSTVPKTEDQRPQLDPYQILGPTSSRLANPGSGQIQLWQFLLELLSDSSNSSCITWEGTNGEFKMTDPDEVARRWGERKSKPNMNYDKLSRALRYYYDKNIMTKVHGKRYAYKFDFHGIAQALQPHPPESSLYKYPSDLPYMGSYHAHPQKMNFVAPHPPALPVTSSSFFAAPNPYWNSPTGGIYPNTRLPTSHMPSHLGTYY
# Summary of the method: as §1
# ELF1 = ELF1 (Homo sapiens, UniProt P32519 1-619); details: protein: recombinant; tags: N-terminal GST; dsDNA, one strand shown
# Summary of the method: as §1
# EHF = molecular target: T5, EHF (Homo sapiens, UniProt Q9NZC4 1-300); details: protein: recombinant; tags: N-terminal GST; dsDNA, one strand shown
# T5 sequence: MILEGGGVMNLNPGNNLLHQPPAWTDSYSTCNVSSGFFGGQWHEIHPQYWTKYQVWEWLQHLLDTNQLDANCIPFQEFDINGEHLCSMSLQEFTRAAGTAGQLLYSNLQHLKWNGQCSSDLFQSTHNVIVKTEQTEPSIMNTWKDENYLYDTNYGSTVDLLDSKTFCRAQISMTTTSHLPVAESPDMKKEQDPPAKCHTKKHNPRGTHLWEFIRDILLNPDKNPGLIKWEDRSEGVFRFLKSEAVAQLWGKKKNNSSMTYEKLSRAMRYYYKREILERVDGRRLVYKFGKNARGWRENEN
# Summary of the method: as §1
# SPI1 = SPI1 (Homo sapiens, UniProt P17947 1-270); details: protein: recombinant; tags: N-terminal GST; dsDNA, one strand shown
# Summary of the method: as §1
# SPIB = SPIB (Homo sapiens, UniProt Q01892 1-262); details: protein: recombinant; tags: N-terminal GST; dsDNA, one strand shown
# Summary of the method: as §1
# ELK3 = molecular target: T6, ELK3 (Homo sapiens, UniProt P41970 1-407); details: protein: recombinant; tags: N-terminal GST; dsDNA, one strand shown
# T6 sequence: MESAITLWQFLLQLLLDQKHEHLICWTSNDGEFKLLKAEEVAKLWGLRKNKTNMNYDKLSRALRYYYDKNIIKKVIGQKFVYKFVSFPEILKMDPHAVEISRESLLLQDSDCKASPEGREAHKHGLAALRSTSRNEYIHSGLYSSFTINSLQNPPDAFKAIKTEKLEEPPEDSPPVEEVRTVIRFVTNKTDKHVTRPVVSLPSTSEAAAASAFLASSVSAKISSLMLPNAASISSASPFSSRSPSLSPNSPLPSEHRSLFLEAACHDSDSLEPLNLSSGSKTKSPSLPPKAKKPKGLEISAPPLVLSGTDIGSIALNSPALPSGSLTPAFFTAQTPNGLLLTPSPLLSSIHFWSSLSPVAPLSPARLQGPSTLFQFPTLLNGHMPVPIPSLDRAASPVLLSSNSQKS
# Summary of the method: as §1
# FEV = molecular target: T7, FEV (Homo sapiens, UniProt Q99581 1-238); details: protein: recombinant; tags: N-terminal GST; dsDNA, one strand shown
# T7 sequence: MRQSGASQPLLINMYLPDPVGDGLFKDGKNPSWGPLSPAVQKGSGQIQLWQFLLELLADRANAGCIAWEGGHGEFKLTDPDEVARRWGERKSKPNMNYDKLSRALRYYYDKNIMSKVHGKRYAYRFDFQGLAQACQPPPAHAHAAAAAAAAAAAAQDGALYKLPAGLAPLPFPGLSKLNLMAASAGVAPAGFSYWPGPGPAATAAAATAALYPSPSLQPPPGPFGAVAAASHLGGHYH
# Summary of the method: as §1
# ETV5 = ETV5 (Homo sapiens, UniProt P41161 1-510); details: protein: recombinant; tags: N-terminal GST; dsDNA, one strand shown
# Summary of the method: as §1
# HSF1 = HSF1 (Homo sapiens, UniProt Q00613 1-529); details: protein: recombinant; tags: N-terminal GST; chain copies: 3; dsDNA, one strand shown
# Summary of the method: as §1
# SPIC = molecular target: T8, SPIC (Homo sapiens, UniProt Q8N5J4 1-248); details: protein: recombinant; tags: N-terminal GST; dsDNA, one strand shown
# T8 sequence: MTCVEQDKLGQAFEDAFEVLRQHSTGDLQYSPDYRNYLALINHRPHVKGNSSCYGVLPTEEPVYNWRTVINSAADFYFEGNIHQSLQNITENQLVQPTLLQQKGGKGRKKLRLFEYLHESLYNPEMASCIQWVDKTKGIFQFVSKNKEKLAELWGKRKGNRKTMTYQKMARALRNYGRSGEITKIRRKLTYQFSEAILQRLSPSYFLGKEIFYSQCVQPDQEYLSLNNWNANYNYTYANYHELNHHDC
# Summary of the method: as §1
# ELF4 = ELF4 (Homo sapiens, UniProt Q99607 1-663); details: protein: recombinant; tags: N-terminal GST; dsDNA, one strand shown
# Summary of the method: as §1
# ELK4 = molecular target: T9, ELK4 (Homo sapiens, UniProt P28324-2 1-405); details: protein: recombinant; tags: N-terminal GST; dsDNA, one strand shown
# T9 sequence: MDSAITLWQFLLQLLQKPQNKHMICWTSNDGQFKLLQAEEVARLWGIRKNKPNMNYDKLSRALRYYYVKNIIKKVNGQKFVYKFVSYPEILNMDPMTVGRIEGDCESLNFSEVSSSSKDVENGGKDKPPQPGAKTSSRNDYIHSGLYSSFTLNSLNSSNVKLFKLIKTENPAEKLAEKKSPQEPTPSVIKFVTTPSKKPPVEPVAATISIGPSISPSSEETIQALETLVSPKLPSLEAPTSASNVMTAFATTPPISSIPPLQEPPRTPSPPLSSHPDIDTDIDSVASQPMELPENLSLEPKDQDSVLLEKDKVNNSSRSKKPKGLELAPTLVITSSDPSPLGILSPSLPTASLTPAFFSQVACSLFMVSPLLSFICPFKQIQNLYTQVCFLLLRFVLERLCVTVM
# Summary of the method: as §1
# ETV2 = molecular target: T10, ETV2 (Homo sapiens, UniProt O00321 1-342); details: protein: recombinant; tags: N-terminal GST; dsDNA, one strand shown
# T10 sequence: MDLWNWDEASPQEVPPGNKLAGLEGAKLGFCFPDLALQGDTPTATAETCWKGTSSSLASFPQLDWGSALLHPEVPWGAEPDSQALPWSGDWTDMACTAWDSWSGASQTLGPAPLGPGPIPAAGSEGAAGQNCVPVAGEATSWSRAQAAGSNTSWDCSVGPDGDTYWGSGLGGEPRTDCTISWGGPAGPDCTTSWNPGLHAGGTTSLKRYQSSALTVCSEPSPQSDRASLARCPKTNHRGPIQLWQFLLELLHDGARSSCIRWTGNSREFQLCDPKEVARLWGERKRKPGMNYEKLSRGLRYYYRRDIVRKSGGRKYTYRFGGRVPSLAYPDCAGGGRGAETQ
# Summary of the method: as §1
# ELF3 = molecular target: T11, ELF3 (Homo sapiens, UniProt P78545 1-371); details: protein: recombinant; tags: N-terminal GST; dsDNA, one strand shown
# T11 sequence: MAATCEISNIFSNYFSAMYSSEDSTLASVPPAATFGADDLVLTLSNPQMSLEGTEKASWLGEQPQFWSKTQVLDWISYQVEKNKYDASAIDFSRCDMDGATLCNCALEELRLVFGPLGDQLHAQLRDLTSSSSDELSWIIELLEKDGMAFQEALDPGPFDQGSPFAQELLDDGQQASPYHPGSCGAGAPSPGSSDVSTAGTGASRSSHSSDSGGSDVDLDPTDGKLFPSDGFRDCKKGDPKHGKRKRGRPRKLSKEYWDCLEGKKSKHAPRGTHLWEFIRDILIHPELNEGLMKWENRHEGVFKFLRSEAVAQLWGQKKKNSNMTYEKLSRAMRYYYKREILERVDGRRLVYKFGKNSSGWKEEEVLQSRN
# Summary of the method: as §1
# CRX = CRX (Homo sapiens, UniProt O43186 1-299); details: protein: recombinant; tags: N-terminal GST; dsDNA, one strand shown
# Summary of the method: as §1
# ETV1 = ETV1 (Homo sapiens, UniProt P50549 1-477); details: protein: recombinant; tags: N-terminal GST; dsDNA, one strand shown
# Summary of the method: as §1
# Sequence of ETV1 (P50549 whole entry): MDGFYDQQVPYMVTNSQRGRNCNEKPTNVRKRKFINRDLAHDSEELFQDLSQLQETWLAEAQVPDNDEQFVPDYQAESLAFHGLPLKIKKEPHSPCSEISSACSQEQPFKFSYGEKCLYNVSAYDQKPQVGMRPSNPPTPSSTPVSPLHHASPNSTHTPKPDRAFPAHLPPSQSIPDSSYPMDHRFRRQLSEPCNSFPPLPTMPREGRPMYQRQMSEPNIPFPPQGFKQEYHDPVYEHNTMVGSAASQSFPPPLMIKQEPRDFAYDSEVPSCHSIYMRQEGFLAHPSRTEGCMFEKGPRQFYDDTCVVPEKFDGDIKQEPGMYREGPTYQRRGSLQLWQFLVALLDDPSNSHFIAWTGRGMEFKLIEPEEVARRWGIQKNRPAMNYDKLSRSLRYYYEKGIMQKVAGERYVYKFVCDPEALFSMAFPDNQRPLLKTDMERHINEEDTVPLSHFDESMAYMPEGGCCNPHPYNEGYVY
# Sequence of CRX (O43186 whole entry): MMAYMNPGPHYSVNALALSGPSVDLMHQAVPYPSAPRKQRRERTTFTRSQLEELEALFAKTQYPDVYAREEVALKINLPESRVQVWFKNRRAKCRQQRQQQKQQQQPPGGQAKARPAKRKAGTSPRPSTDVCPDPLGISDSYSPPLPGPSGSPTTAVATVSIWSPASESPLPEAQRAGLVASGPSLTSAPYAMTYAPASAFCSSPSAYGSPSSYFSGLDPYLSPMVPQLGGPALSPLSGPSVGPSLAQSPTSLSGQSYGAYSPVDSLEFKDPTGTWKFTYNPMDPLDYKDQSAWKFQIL
# Sequence of ELF4 (Q99607 whole entry): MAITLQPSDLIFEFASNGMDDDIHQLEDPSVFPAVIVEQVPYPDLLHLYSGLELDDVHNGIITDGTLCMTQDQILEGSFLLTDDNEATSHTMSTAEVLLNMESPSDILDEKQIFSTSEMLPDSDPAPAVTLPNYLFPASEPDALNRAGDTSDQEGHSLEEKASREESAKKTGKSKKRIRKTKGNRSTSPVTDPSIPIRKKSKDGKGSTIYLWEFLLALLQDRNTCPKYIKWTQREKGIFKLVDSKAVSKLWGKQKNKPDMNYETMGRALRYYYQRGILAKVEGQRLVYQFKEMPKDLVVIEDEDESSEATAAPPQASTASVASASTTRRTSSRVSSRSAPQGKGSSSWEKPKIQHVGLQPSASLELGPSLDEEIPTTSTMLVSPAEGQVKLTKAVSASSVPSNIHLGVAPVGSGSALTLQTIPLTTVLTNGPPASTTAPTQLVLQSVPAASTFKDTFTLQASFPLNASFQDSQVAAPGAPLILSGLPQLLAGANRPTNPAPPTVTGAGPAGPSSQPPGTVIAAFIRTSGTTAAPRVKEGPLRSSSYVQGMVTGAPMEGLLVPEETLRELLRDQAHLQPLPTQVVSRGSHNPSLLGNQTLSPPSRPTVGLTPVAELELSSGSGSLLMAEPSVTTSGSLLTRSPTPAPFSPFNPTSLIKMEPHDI
# Sequence of HSF1 (Q00613 whole entry): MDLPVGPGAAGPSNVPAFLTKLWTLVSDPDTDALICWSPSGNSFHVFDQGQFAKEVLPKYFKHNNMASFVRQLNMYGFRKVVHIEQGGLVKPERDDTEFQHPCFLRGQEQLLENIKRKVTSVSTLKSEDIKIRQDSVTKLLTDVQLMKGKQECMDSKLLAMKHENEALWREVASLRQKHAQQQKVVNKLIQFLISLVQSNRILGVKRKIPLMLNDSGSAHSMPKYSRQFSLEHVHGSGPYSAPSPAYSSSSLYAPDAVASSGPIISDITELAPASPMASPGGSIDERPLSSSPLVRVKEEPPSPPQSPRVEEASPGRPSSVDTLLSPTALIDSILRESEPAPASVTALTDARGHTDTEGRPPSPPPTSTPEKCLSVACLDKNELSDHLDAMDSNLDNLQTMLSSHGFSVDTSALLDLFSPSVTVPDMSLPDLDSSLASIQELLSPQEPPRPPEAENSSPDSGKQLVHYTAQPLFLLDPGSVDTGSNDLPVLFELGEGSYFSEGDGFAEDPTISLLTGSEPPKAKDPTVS
# Sequence of SPIB (Q01892 whole entry): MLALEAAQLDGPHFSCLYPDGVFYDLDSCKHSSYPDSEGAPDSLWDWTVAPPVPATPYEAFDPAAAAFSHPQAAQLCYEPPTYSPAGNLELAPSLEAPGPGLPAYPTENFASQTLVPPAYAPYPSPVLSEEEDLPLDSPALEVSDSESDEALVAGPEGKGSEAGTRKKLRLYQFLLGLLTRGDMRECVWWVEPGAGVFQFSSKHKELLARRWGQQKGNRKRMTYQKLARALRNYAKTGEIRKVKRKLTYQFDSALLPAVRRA
# Sequence of ELF1 (P32519 whole entry): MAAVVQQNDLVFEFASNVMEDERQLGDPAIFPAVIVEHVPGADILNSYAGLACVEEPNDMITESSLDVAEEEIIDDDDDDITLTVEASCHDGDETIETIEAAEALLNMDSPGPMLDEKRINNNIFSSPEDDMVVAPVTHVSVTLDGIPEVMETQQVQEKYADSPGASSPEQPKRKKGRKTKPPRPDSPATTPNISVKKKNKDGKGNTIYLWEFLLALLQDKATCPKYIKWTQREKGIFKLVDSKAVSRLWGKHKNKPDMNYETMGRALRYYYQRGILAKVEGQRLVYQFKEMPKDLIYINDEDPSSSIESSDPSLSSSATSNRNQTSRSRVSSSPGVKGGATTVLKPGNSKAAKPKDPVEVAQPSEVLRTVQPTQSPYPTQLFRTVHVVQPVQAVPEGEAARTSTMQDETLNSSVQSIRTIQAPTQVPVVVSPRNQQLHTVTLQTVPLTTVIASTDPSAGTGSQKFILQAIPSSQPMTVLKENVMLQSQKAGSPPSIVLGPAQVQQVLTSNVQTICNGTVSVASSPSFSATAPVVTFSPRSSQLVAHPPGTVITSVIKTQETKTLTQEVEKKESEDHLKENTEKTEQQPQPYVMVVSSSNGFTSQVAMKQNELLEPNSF
# Sequence of ETV5 (P41161 whole entry): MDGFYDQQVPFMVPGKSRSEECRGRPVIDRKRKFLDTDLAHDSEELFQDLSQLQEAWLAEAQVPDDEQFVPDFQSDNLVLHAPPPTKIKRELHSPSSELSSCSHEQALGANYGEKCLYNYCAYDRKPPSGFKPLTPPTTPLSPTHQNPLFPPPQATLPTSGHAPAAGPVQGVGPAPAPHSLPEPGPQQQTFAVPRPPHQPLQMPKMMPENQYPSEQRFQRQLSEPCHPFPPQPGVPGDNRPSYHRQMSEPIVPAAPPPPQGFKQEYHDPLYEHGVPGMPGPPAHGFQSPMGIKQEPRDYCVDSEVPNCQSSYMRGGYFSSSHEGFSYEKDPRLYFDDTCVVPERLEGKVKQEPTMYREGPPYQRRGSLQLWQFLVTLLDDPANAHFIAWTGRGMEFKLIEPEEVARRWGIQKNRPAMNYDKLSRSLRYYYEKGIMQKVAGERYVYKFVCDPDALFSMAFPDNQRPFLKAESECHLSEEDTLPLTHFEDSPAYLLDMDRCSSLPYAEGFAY
sequence,measurement,setting,value
AATTTA,binding signal,FLI1,"1.17 fold enrichment (6-mer frequency, TF over GST control)"
same,binding signal,ELK1,"1.3 fold enrichment (6-mer frequency, TF over GST control)"
same,binding signal,GABPA,"1.24 fold enrichment (6-mer frequency, TF over GST control)"
same,binding signal,ERG,"1.19 fold enrichment (6-mer frequency, TF over GST control)"
same,binding signal,ELF1,"1.24 fold enrichment (6-mer frequency, TF over GST control)"
same,binding signal,EHF,"1.19 fold enrichment (6-mer frequency, TF over GST control)"
same,binding signal,SPI1,"1.2 fold enrichment (6-mer frequency, TF over GST control)"
same,binding signal,SPIB,"1.4 fold enrichment (6-mer frequency, TF over GST control)"
same,binding signal,ELK3,"1.16 fold enrichment (6-mer frequency, TF over GST control)"
same,binding signal,FEV,"1.16 fold enrichment (6-mer frequency, TF over GST control)"
same,binding signal,ETV5,"1.27 fold enrichment (6-mer frequency, TF over GST control)"
same,binding signal,HSF1,"1.44 fold enrichment (6-mer frequency, TF over GST control)"
same,binding signal,SPIC,"1.21 fold enrichment (6-mer frequency, TF over GST control)"
same,binding signal,ELF4,"1.21 fold enrichment (6-mer frequency, TF over GST control)"
same,binding signal,ELK4,"1.22 fold enrichment (6-mer frequency, TF over GST control)"
same,binding signal,ETV2,"1.13 fold enrichment (6-mer frequency, TF over GST control)"
same,binding signal,ELF3,"1.36 fold enrichment (6-mer frequency, TF over GST control)"
same,binding signal,CRX,"1.59 fold enrichment (6-mer frequency, TF over GST control)"
same,binding signal,ETV1,"1.22 fold enrichment (6-mer frequency, TF over GST control)"
